From the supplement of paper PMC10849652
Targets with a hit are over-represented here; the source holds about 7,900 in all. About 0.6% of all pairs of compound and target were hits.

Columns and labels:
Assay in all cases: log2 fold change, soluble protein after heating vs DMSO (PISA); higher = thermal stabilisation; K562 cells, 10 uM, 30 min; active = over 0.2 and 3.5 SD of the protein, either way, in both replicates (recomputed)
[1] = compound: NC(=O)Nc1cc(-c2cccc(F)c2)sc1C(=O)N[C@H]1CCCNC1
Method in brief: (§1)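 K562 cells at 2×10^6 cells/mL were exposed to 10 μM compound for 30 min, then aliquots were heated for 3 min across 48°C-58°C, pooled, and extracted in PBS containing 0.5% NP-40 at 4°C. The supernatant after 21,000xg for 90 min was taken as soluble protein and measured by TMTpro 16plex LC-MS/MS with channel sums equalised. Thermal stability is reported relative to control samples, with values from duplicates. Fold changes are given on a log2 scale.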

[2] = compound: NC(=O)c1cnc(N[C@@H]2CCCC[C@@H]2N)nc1Nc1cccc(-n2nccn2)c1
Method in brief: as §1

[3] = compound: NC1(c2ccc(-c3nc4ccn5c(=O)[nH]nc5c4cc3-c3ccccc3)cc2)CCC1
Method in brief: as §1

[4] = compound: NCC(=O)Nc1ccc(-n2nc(C(F)(F)F)cc2-c2ccc3c(ccc4ccccc43)c2)cc1
Method in brief: as §1

entinostat = compound: Nc1ccccc1NC(=O)c1ccc(CNC(=O)OCc2cccnc2)cc1 [entinostat]
Method in brief: as §1

vorinostat = compound: O=C(CCCCCCC(=O)Nc1ccccc1)NO [vorinostat]
Method in brief: as §1

citarinostat = compound: O=C(CCCCCCNC(=O)c1cnc(N(c2ccccc2)c2ccccc2Cl)nc1)NO [citarinostat]
Method in brief: as §1

silmitasertib = compound: O=C(O)c1ccc2c(c1)nc(Nc1cccc(Cl)c1)c1ccncc12 [silmitasertib]
Method in brief: as §1

[5] = compound: O=C1NC(=O)C(c2cnc3ccccn23)=C1c1cn2c3c(cc(F)cc13)CN(C(=O)N1CCCCC1)CC2
Method in brief: as §1

[6] = compound: c1cc(OCCN2CCCCC2)cc(-c2n[nH]c3ccc(-c4nnc[nH]4)cc23)c1
Method in brief: as §1

entospletinib = compound: c1cn2cc(-c3ccc4cn[nH]c4c3)nc(Nc3ccc(N4CCOCC4)cc3)c2n1 [entospletinib]
Method in brief: as §1

Measured: log2 fold change

ACSM3 (UniProt Q53FZ2)
inactive: [1] 0.017 | [2] 0 | [3] 0.021 | [4] -0.125 | entinostat 0.009 | vorinostat 0.122 | citarinostat 0.122 | silmitasertib 0.06 | [5] -0.134 | [6] -0.094 | entospletinib -0.004

ACACB (UniProt O00763)
inactive: [1] -0.02 | [2] -0.043 | [3] -0.047 | [4] 0.084 | entinostat 0.076 | vorinostat 0.082 | citarinostat 0.131 | silmitasertib 0.119 | [5] 0.222 | [6] -0.01 | entospletinib -0.077

ACSL5 isoform 3 (UniProt Q9ULC5)
inactive: [1] -0.007 | [2] -0.066 | [3] -0.042 | [4] -0.184 | entinostat 0.081 | vorinostat 0.005 | citarinostat -0.035 | silmitasertib 0.002 | [5] -0.103 | [6] -0.052 | entospletinib -0.021

BECN1 (UniProt Q14457)
inactive: [1] 0.045 | [2] 0.083 | [3] -0.006 | [4] -0.016 | entinostat -0.024 | vorinostat -0.073 | citarinostat -0.046 | silmitasertib 0.026 | [5] -0.071 | [6] 0.021 | entospletinib 0.011

AAMP (UniProt Q13685)
inactive: [1] -0.006 | [2] -0.05 | [3] -0.005 | [4] -0.018 | entinostat -0.055 | vorinostat 0.015 | citarinostat -0.026 | silmitasertib 0.061 | [5] 0.059 | [6] -0.013 | entospletinib 0.063

ALG3 (UniProt Q92685)
inactive: [1] -0.039 | [2] -0.037 | [3] -0.006 | [4] 0.045 | entinostat 0.172 | vorinostat -0.046 | citarinostat -0.051 | silmitasertib 0.034 | [5] -0.055 | [6] -0.027 | entospletinib 0.049

ATG9A (UniProt Q7Z3C6)
inactive: [1] 0.019 | [2] 0 | [3] -0.262 | [4] 0.038 | entinostat 0.008 | vorinostat 0.061 | citarinostat 0.059 | silmitasertib -0.023 | [5] 0.019 | [6] -0.013 | entospletinib -0.025

ALDH1B1 (UniProt P30837)
inactive: [1] 0 | [2] -0.039 | [3] -0.065 | [4] -0.054 | entinostat -0.019 | citarinostat 0.051 | silmitasertib -0.037 | [5] -0.015 | [6] 0.058 | entospletinib -0.018
active: vorinostat 0.281

ALDH9A1 isoform 3 (UniProt P49189)
inactive: [1] 0.04 | [2] -0.025 | [3] -0.011 | [4] -0.05 | entinostat 0.003 | vorinostat -0.003 | citarinostat 0.025 | silmitasertib -0.045 | [5] -0.033 | [6] 0.015 | entospletinib -0.017

AAR2 (UniProt Q9Y312)
inactive: [1] -0.016 | [2] -0.015 | [3] 0.066 | [4] -0.034 | entinostat 0.026 | vorinostat 0.19 | citarinostat -0.009 | silmitasertib 0.035 | [5] 0.04 | [6] -0.067 | entospletinib -0.017

AKAP8L (UniProt Q9ULX6)
Sequence of UniProt Q9ULX6 (Q9ULX6 whole entry, looked up): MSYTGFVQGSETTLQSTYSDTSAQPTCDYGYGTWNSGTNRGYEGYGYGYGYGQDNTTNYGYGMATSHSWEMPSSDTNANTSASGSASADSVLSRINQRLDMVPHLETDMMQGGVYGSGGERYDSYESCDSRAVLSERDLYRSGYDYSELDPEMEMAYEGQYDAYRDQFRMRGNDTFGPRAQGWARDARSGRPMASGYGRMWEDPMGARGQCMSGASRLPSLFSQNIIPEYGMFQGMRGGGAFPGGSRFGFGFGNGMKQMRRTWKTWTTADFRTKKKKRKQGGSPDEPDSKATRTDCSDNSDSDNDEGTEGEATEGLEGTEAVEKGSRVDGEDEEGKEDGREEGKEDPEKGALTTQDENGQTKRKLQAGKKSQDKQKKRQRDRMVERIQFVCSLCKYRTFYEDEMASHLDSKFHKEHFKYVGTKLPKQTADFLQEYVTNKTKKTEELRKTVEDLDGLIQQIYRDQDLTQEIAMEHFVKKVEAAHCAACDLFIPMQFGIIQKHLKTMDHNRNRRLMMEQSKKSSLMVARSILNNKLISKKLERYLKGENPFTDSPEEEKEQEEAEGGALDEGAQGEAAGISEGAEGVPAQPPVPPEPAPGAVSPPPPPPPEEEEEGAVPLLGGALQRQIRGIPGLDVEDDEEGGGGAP
inactive: [1] -0.006 | [2] 0.153 | [3] -0.063 | [4] -0.098 | entinostat 0.01 | vorinostat 0.088 | citarinostat 0.124 | silmitasertib -0.012 | [5] -0.236 | [6] -0.067 | entospletinib 0.171

ADD3 (UniProt Q9UEY8)
inactive: [1] 0.03 | [2] -0.014 | [3] 0.047 | [4] -0.001 | entinostat -0.051 | vorinostat -0.01 | citarinostat -0.015 | silmitasertib 0.001 | [5] -0.037 | [6] -0.024 | entospletinib 0.046

AFDN isoform 5 (UniProt P55196)
Sequence of UniProt P55196 (P55196 whole entry, looked up): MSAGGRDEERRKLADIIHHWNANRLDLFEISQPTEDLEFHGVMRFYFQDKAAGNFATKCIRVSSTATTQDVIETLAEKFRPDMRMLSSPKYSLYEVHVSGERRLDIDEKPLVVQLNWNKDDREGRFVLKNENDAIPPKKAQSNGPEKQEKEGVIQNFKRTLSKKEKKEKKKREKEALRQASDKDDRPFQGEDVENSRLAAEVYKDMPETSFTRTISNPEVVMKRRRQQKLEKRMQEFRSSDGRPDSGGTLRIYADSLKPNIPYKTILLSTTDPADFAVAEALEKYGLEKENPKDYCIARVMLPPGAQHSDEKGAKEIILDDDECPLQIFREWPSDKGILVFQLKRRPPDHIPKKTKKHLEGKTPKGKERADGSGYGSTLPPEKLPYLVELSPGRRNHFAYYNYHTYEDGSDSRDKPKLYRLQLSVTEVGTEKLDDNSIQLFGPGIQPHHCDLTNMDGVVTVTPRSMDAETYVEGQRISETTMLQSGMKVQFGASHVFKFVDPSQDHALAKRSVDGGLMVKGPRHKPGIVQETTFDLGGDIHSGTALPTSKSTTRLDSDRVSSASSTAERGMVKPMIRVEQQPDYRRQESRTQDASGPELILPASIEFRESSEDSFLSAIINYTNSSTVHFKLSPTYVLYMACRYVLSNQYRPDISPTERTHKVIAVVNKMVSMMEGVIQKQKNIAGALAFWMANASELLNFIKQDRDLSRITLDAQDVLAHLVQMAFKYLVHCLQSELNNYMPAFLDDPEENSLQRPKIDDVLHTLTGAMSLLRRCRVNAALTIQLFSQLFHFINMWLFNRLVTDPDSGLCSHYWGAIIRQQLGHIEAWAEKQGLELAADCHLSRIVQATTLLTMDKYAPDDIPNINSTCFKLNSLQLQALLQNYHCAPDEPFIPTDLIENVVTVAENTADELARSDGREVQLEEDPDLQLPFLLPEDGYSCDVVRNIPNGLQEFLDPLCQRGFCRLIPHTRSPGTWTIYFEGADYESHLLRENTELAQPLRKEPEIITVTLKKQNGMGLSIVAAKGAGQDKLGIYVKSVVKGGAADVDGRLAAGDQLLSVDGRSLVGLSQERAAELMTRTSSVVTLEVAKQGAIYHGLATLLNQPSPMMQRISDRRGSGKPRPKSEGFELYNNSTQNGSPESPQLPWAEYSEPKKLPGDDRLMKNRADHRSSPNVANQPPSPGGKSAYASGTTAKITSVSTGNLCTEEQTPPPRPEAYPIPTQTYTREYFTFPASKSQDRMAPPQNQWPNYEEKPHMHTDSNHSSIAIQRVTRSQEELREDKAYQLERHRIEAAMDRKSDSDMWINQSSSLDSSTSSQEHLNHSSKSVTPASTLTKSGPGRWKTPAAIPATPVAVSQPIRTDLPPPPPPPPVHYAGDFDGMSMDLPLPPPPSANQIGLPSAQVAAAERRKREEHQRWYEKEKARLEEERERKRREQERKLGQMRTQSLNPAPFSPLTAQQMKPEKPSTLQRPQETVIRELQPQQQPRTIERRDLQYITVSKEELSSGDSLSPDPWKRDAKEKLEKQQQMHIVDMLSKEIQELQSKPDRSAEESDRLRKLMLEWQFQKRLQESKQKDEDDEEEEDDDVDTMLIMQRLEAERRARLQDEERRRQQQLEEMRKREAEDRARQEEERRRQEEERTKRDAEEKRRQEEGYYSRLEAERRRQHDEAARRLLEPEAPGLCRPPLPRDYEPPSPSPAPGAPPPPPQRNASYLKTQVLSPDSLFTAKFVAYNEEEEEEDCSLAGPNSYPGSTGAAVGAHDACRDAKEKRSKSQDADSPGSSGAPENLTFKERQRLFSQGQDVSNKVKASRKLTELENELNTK
inactive: [1] -0.154 | [2] -0.009 | [3] -0.099 | [4] -0.025 | entinostat 0.008 | vorinostat 0.019 | citarinostat 0.079 | silmitasertib -0.012 | [5] -0.052 | [6] -0.068 | entospletinib -0.041

ATAD3B (UniProt Q5T9A4)
inactive: [1] 0.017 | [2] -0.029 | [3] -0.089 | [4] -0.088 | entinostat 0.013 | vorinostat 0.108 | citarinostat -0.016 | silmitasertib 0.005 | [5] 0.248 | [6] -0.104 | entospletinib 0.058

ATAD3A isoform 2 (UniProt Q9NVI7)
inactive: [1] 0.011 | [2] -0.088 | [3] -0.128 | [4] -0.088 | entinostat 0.053 | vorinostat 0.123 | citarinostat 0.076 | silmitasertib 0.051 | [5] 0.12 | [6] -0.127 | entospletinib 0.024

ATP5ME (UniProt P56385)
Sequence of UniProt P56385 (P56385 whole entry, looked up): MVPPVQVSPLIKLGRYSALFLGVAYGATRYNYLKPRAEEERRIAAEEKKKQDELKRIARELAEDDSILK
inactive: [1] 0.003 | [2] -0.007 | [3] 0.057 | [4] -0.04 | entinostat 0.026 | vorinostat -0.027 | citarinostat -0.007 | silmitasertib -0.008 | [5] -0.037 | [6] -0.039 | entospletinib 0.027

ATP6V1C1 (UniProt P21283)
inactive: [1] -0.015 | [2] -0.135 | [3] -0.173 | [4] -0.09 | entinostat 0.062 | vorinostat 0.039 | citarinostat 0.008 | silmitasertib 0.03 | [5] 0.025 | [6] -0.103 | entospletinib -0.02

ATR (UniProt Q13535)
inactive: [1] -0.003 | [2] 0.002 | [3] 0.044 | [4] -0.089 | entinostat 0.017 | vorinostat 0.057 | citarinostat 0.039 | silmitasertib 0.035 | [5] -0.058 | [6] -0.066 | entospletinib -0.021

BRD8 (UniProt Q9H0E9)
inactive: [1] 0.008 | [2] -0.107 | [3] 0.038 | [4] -0.014 | entinostat -0.041 | vorinostat -0.125 | citarinostat -0.12 | silmitasertib 0.038 | [5] 0.022 | [6] -0.059 | entospletinib 0.031

ARL6IP4 (UniProt Q66PJ3)
inactive: [1] -0.035 | [2] 0.221 | [3] 0.025 | [4] 0.013 | entinostat -0.04 | vorinostat -0.011 | citarinostat 0.04 | silmitasertib -0.017 | [5] -0.007 | [6] -0.017 | entospletinib 0.034

BID isoform 2 (UniProt P55957)
Sequence of UniProt P55957 (P55957 whole entry, looked up): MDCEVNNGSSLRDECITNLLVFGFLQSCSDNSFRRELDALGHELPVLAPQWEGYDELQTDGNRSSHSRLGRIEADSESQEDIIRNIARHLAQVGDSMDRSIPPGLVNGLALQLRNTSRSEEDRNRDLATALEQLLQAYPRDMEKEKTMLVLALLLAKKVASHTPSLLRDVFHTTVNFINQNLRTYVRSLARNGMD
inactive: [1] 0.032 | [2] 0.019 | [3] -0.037 | [4] 0.052 | entinostat -0.018 | vorinostat -0.039 | citarinostat 0.006 | silmitasertib -0.008 | [5] 0.042 | [6] 0.005 | entospletinib 0.025

ARL3 (UniProt P36405)
inactive: [1] 0.02 | [2] -0.005 | [3] -0.051 | [4] 0.006 | entinostat -0.024 | vorinostat -0.013 | citarinostat 0.05 | silmitasertib 0 | [5] -0.001 | [6] -0.022 | entospletinib 0.008

ACAP2 (UniProt Q15057)
Sequence of UniProt Q15057 (Q15057 whole entry, looked up): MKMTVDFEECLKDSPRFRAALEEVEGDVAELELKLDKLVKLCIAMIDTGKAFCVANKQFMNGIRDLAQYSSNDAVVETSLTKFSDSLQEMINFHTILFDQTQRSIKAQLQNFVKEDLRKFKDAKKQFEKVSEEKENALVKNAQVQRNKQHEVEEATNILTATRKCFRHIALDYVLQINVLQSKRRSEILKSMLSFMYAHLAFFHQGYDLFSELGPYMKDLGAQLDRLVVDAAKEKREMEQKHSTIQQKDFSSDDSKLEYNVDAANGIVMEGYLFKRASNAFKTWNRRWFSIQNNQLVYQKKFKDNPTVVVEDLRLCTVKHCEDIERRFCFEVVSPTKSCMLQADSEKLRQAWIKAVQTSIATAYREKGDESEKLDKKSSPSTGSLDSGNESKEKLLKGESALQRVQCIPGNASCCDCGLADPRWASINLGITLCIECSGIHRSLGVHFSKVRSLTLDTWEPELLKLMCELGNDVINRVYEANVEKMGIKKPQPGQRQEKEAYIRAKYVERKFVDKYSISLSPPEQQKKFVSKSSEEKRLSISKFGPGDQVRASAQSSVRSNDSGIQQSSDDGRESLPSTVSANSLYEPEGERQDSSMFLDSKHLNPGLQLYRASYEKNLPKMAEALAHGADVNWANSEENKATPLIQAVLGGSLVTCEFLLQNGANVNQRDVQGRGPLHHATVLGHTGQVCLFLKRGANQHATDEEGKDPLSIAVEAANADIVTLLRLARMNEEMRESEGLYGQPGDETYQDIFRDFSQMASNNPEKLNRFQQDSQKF
inactive: [1] -0.016 | [2] -0.075 | [3] 0.026 | [4] -0.035 | entinostat 0.005 | vorinostat 0 | citarinostat 0.029 | silmitasertib -0.007 | [5] -0.078 | [6] 0.045 | entospletinib -0.073

ALG5 (UniProt Q9Y673)
Sequence of UniProt Q9Y673 (Q9Y673 whole entry, looked up): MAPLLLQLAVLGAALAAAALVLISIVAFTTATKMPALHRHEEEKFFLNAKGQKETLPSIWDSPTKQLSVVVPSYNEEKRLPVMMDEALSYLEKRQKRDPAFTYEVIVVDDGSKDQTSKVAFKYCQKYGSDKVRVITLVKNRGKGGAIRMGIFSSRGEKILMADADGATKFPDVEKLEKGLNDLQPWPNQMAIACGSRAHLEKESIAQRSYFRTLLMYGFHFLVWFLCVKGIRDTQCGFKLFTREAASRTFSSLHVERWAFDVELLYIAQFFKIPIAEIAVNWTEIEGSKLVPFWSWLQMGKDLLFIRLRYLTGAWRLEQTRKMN
inactive: [1] -0.047 | [2] -0.129 | [3] -0.029 | [4] -0.031 | entinostat 0.02 | vorinostat 0.052 | citarinostat 0.051 | silmitasertib 0.075 | [5] -0.106 | [6] 0.08 | entospletinib -0.005

ACAD9 (UniProt Q9H845)
inactive: [1] -0.009 | [2] -0.051 | [3] -0.036 | [4] -0.012 | entinostat -0.021 | vorinostat 0.033 | citarinostat 0.035 | silmitasertib 0.021 | [5] -0.016 | [6] 0.007 | entospletinib 0.02

ATP13A3 (UniProt Q9H7F0)
Sequence of UniProt Q9H7F0 (Q9H7F0 whole entry, looked up): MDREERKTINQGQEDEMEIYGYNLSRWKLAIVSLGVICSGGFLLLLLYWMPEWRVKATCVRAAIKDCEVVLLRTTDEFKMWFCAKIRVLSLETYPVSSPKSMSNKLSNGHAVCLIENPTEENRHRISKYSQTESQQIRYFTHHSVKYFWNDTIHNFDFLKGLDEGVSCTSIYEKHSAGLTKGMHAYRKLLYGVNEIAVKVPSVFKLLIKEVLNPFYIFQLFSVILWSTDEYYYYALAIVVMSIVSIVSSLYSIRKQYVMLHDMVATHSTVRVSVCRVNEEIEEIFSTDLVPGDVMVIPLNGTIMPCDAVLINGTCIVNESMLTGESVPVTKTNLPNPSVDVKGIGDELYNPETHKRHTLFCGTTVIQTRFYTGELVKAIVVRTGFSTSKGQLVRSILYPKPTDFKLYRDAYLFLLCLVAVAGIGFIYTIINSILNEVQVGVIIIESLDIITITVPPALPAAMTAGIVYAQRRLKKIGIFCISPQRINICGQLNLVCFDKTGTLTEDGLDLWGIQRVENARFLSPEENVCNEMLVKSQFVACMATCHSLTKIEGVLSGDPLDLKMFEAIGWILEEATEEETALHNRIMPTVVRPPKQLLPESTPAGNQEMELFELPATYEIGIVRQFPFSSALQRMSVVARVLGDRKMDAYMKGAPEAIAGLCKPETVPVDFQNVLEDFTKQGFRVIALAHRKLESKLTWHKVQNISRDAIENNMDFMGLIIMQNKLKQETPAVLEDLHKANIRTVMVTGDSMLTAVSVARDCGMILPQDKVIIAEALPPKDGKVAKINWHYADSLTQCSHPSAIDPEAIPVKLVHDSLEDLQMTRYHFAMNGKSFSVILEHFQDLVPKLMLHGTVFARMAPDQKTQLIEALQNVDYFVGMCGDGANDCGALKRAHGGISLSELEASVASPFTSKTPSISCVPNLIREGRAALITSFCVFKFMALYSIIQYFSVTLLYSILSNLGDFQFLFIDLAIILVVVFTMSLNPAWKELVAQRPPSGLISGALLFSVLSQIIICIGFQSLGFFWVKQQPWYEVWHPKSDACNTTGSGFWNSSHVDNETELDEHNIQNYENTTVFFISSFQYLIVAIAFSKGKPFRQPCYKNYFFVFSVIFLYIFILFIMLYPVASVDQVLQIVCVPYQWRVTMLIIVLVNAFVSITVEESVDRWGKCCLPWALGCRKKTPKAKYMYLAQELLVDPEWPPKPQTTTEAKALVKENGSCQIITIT
inactive: [1] -0.072 | [2] 0.027 | [3] -0.082 | [4] 0.039 | entinostat 0.026 | vorinostat -0.026 | citarinostat -0.033 | silmitasertib 0.048 | [5] 0.02 | [6] -0.099 | entospletinib 0.042

AGRN (UniProt O00468)
inactive: [1] 0.016 | [2] 0.053 | [3] 0.033 | [4] 0.02 | entinostat 0.035 | vorinostat -0.126 | citarinostat 0.01 | silmitasertib -0.073 | [5] 0.087 | [6] -0.238 | entospletinib 0.018

AMD1 (UniProt P17707)
inactive: [1] 0.043 | [2] -0.091 | [3] -0.074 | [4] -0.149 | entinostat -0.038 | vorinostat -0.093 | citarinostat 0.007 | silmitasertib 0.004 | [5] -0.007 | [6] -0.08 | entospletinib 0.045
